# About 5,800 (1.8%) of roughly 330,000 compounds were called active. The sample as a whole holds a higher share of actives than the screen did. A number with no mark means an inactive call.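 Rule for the calls: active = inhibition above about 50% at the single tested dose (limit read from the data); inactive = the rest.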
# Molecular target: Sentrin-specific protease 6 (Homo sapiens) (UniProt Q9GZR1)
# Assay: SENP6 protease inhibitors, primary screen, biochemical, luminescence, uHTS (AID 2599);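 note: plate controls were DMSO wells with enzyme for no effect and DMSO wells lacking enzyme for full effect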
# Conditions: Recombinant SENP6 catalytic domain, aminoluciferin luminescence; at 10 µM; active compounds read high
# Sentrin-specific protease 6 (Homo sapiens), sequence (Q9GZR1 628-1112 limits assumed): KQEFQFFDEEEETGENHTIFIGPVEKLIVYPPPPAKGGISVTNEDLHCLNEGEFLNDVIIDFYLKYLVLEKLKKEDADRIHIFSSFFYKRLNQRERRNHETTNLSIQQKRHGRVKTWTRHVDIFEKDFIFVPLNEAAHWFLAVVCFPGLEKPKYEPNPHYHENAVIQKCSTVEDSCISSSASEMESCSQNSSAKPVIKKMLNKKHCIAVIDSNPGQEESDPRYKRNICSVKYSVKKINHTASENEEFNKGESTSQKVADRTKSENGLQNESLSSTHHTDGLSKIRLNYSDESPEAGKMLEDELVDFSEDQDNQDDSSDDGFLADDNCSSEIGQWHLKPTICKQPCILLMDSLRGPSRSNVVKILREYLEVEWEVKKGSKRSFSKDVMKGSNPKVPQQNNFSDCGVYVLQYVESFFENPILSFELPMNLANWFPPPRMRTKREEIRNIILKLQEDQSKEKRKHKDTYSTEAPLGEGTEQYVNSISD
row,SMILES,inhibition
1,O=C(N/N=C/c1ccsc1)c1cc(O)cc(O)c1,3.66%
2,Cc1c(C(N)=O)sc2ncn(CCOc3ccccc3)c(=O)c12,-16.1%
3,COc1ccc(OC)c(C(=O)c2ccc(Cl)cc2)c1,6.03%
4,Cc1ccnc(-n2sc3ccccc3c2=O)n1,2.11%
5,COc1ccc(Cl)cc1NS(=O)(=O)c1cccc(C(=O)NC2CCC(O)CC2)c1 (stereo unspecified),3.9%
6,Cc1cc(O)c(NC(=O)c2ccc(C)c([N+](=O)[O-])c2)cc1C,-1.6%
7,CC(C)CN(Cc1c(O)ccc2c(=O)c(-c3ccccc3)coc12)CC(C)C,-12.1%
8,N#Cc1ccc(C2N=C(c3ccccc3)NO2)cc1 (stereo unspecified),53% (active)
9,O=C(Oc1ccc(-c2nc(-c3ccccn3)no2)cc1)c1ccccc1,97.9% (active)
10,O=C(c1ccc(F)cc1)c1cn(Cc2ccc(F)cc2)c2cc3c(cc2c1=O)OCCO3,-4.67%
11,O=C(Nc1cccc2cccnc12)c1cccc(Cl)c1,38.9%
12,CCCCC(c1nnnn1CS(=O)(=O)c1ccc(C)cc1)N1CCC(C(N)=O)CC1 (stereo unspecified),-48.9%
13,Cc1cccc(OCC(=O)Nc2ccccc2F)c1,56.4% (active)
14,CCNC(=O)CC1C(=O)N(c2ccc(OC)cc2)C(=O)N1CCOC (stereo unspecified),-17.8%
15,O=C(CC1C(=O)NCCN1Cc1ccc(-c2ccccc2)cc1)NCc1ccncc1 (stereo unspecified),-5.88%
16,COc1ccc(S(=O)(=O)NC(C)C(=O)N2CCCCCC2)cc1 (stereo unspecified),-11.4%
17,Cc1ccc(S(=O)(=O)C(C#N)c2nc3ccccc3nc2N2CCCC2)cc1C (stereo unspecified),75.9% (active)
18,CCC(CO)Oc1cc(NC(=O)c2ccc(Cl)cc2)c2ncn(C(C)C)c2c1 (stereo unspecified),-20.3%
19,COc1ccc(C2CC(c3cccs3)=NN2c2ccccc2)cc1 (stereo unspecified),-18.7%
20,O=C(O)/C=C/c1ccc(S(=O)(=O)N2CCCCCC2)cc1,16.2%
21,Cc1cccc(NC(=O)Cc2ccc(Br)cc2)n1,16%
22,Oc1c(C=Nc2cccc3nsnc23)ccc2ccccc12,94.6% (active)
23,CCCc1nc(N2CCN(C)CC2)c2sc(=S)n(-c3ccccc3)c2n1,8.07%
24,C=CCNC(=S)NNc1ncnc2sc3c(c12)CC(C)(C)OC3,-6.15%
25,CCc1ccc(CN(C)C(=O)C2CCC(=O)N(Cc3cccc(OC)c3)C2)nc1 (stereo unspecified),-7.64%
26,COC(=O)c1ccc(NCC(=O)N2CCCCCC2)cc1,-9.61%

# — PubChem BioAssay AID2599 (Sanford-Burnham Center for Chemical Genomics, 2010)
